{
  "source": "PubChem BioAssay (EPA / NIEHS)",
  "note": "Active and inactive are the calls of the source. How the source made its calls: active means hit-call score of the fitted dose curve at least 0.9, where 1 is the maximum; inactive means score below 0.9.",
  "data": [
    {"assay": "APR_HepG2_NuclearSize_72hr: Apredica 72-hour HepG2 Assay for Nuclear Size (AID 2282925)", "conditions": "high-content imaging, actives raise or lower the signal", "protocol": "APR_HepG2_72hr is a cell-based, multiplexed-readout assay that uses HepG2, a human liver cell line, with measurements taken at 72 hours after chemical dosing in a 384-well plate.APR_HepG2_NuclearSize_72hr is one of 10 assay component(s) measured or calculated from the APR_HepG2_72hr assay. It is designed to make measurements of cell phenotype, a form of morphology reporter, as detected with fluorescence intensity signals by HCS Fluorescent Imaging technology.Data from the assay component APR_HepG2_NuclearSize_72hr was analyzed into 1 assay endpoint. This assay endpoint, APR_HepG2_NuclearSize_72hr, was analyzed with bidirectional fitting relative to DMSO as the negative control and baseline of activity. Using a type of morphology reporter, measures of all nuclear dna for gain or loss-of-signal activity can be used to understand the signaling at the nuclear-level. Furthermore, this assay endpoint can be referred to as a primary readout, because this assay has produced multiple assay endpoints where this one serves a signaling function. To generalize the intended target to other relatable targets, this assay endpoint is annotated to the cell morphology intended target family, where the subfamily is organelle conformation.\nCells were treated with dimethyl sulfoxide (DMSO) as a solvent control at a final concentration of 0.5% v/v or with compounds in DMSO with a resulting final DMSO concentration of 0.5% v/v. Compound treatment was done at concentrations of 0.39, 0.78, 1.56, 3.12, 6.24, 12.5, 25, 50, 100, and 200 uM in duplicate on each plate. Cells were treated with compounds for 1, 24, or 72 hr. Carbonyl […] m-chloro-phenylhydrazone (CCCP) and taxol were used as positive controls for mitochondrial function and cytoskeletal stability, respectively; DMSO served as the negative control for this experiment. Cells were fixed by the direct addition of 50 uL formaldehyde in Hank's Balanced Salt Solution (HBSS) to a final concentration of 3.7%. After incubation in the fixation medium for 30 min at room temperature (293-298 K), cells were rinsed twice with HBSS and treated with cell permeabilization buffer (16 uL of 0.5% Triton X-100) for 10 min at room temperature (293-298 K) before labeling. For mitochondrial membrane potential and mitochondrial measurements, pre-fixed cells were incubated with 50 uL of MitoTracker Red CMXRos (Invitrogen) at a concentration of 250 nM for 30 min before fixation. In the remaining cases, post-fixed cells were labeled by incubation with a multiplexed mixture of primary antibodies in HBSS for 60 min at room temperature (293-298 K) to detect immunoreactivity of c-Jun (1:500), phospho-histone H3 (1:100), phospho-histone H2A.x (1:200), p53 (1:400), alpha-tubulin (1:200) and Hoechst 33342 (2 ug/mL). Cells were labeled for multiplexed imaging on two separate plates: a) Hoechst 33342, MitoTracker Red, phospho-histone H3, and alpha-tubulin, and b) Hoechst 33342, phospho-histone H2A.x, and c-Jun. A final rinse with HBSS (50 uL) was performed before analysis. The primary and secondary antibodies for the proteins were phospho-histone H3 (rabbit anti-phospho-histone H3 and FITC-donkey anti-rabbit IgG), phospho-histone H2A.x (mouse anti-phospho-histone H2A.x and FITC-donkey anti-mouse IgG), c-Jun (rabbit anti-phospho-c-Jun and Cy3-donkey anti-rabbit IgG), p53 (sheep anti-p53 and Cy5-donkey anti-sheep IgG), alpha-tubulin (mouse anti-alpha-tubulin and Cy5-donkey anti-mouse IgG). These antibodies are available as the CellCiphr HepG2 assay kit (Millipore).Digital images of each well were captured using a Cellomics ArrayScan VTI (Thermo Scientific Cellomics) (0.8 NA objective, 0.63x optical coupler, and XF-93 filter set) at 20x magnification. The images were acquired using the autofocus feature of the ArrayScan instrument, which entails the following steps. First, the camera focuses on channel 1 (Hoechst 33342), where nuclei are identified. Second, a Z offset of 1 um is used for capturing mitochondria (MitoTracker Red). […]", "values": [
      {"compound": "CCCN(CCC)c1c([N+](=O)[O-])cc(S(N)(=O)=O)cc1[N+](=O)[O-]", "outcome": "inactive"},
      {"compound": "CC(C)Oc1cc(-n2nc(C(C)(C)C)oc2=O)c(Cl)cc1Cl", "outcome": "inactive"},
      {"compound": "OC(c1ccc(Cl)cc1)(c1cncnc1)c1ccccc1Cl", "note": "(stereo not given)", "outcome": "inactive"},
      {"compound": "COc1nc(NC(C)C)nc(NC(C)C)n1", "outcome": "inactive"},
      {"compound": "Cc1cc(Cl)ccc1OCC(=O)O", "outcome": "inactive"},
      {"compound": "CN(C)C(=S)SSC(=S)N(C)C", "outcome": "inactive"},
      {"compound": "COC(=O)c1ccccc1C(=O)OC", "outcome": "inactive"},
      {"compound": "CCOC(=O)CC(SP(=S)(OC)OC)C(=O)OCC", "note": "(stereo not given)", "outcome": "inactive"},
      {"compound": "COC(=O)C=C(C)OP(=O)(OC)OC", "outcome": "inactive"},
      {"compound": "CCNc1nc(Cl)nc(NC(C)C)n1", "outcome": "inactive"},
      {"compound": "Cc1ccc(-c2c(Cl)nc(C#N)n2S(=O)(=O)N(C)C)cc1", "outcome": "inactive"},
      {"compound": "Fc1ccc(Oc2ccnc3cc(Cl)cc(Cl)c23)cc1", "outcome": "inactive"},
      {"compound": "CCCCNC(=O)n1c(NC(=O)OC)nc2ccccc21", "outcome": "inactive"},
      {"compound": "CNC(=O)ON=CC(C)(C)SC", "outcome": "inactive"},
      {"compound": "CC(C)(C)c1ccc(CSc2cnn(C(C)(C)C)c(=O)c2Cl)cc1", "outcome": "inactive"},
      {"compound": "N#Cc1nn(-c2c(Cl)cc(C(F)(F)F)cc2Cl)c(N)c1S(=O)C(F)(F)F", "note": "(stereo not given)", "outcome": "inactive"},
      {"compound": "CO/C=C(/C(=O)OC)c1ccccc1Oc1cc(Oc2ccccc2C#N)ncn1", "outcome": "inactive"},
      {"compound": "COc1nc(C)nc(NC(=O)NS(=O)(=O)c2ccccc2CCC(F)(F)F)n1", "outcome": "inactive"},
      {"compound": "CCOC(=O)C(Cl)Cc1cc(-n2nc(C)n(C(F)F)c2=O)c(F)cc1Cl", "note": "(stereo not given)", "outcome": "inactive"},
      {"compound": "COc1cnc(OC)n2nc(NS(=O)(=O)c3c(OCC(F)F)cccc3C(F)(F)F)nc12", "outcome": "inactive"},
      {"compound": "CC1=C(C(=O)Nc2ccccc2)SCCO1", "outcome": "inactive"},
      {"compound": "N#CC(CCc1ccc(Cl)cc1)(Cn1cncn1)c1ccccc1", "note": "(stereo not given)", "outcome": "inactive"},
      {"compound": "CCc1nn(C)c(C(=O)NCc2ccc(C(C)(C)C)cc2)c1Cl", "outcome": "inactive"},
      {"compound": "CCCC1COC(Cn2cncn2)(c2ccc(Cl)cc2Cl)O1", "note": "(stereo not given)", "outcome": "inactive"},
      {"compound": "Oc1ccccc1-c1ccccc1", "outcome": "inactive"},
      {"compound": "CCOP(=S)(OCC)SCn1c(=O)oc2cc(Cl)ccc21", "outcome": "inactive"},
      {"compound": "O=C(O)COc1nc(Cl)c(Cl)cc1Cl", "outcome": "inactive"},
      {"compound": "CNC(=S)S", "outcome": "inactive"},
      {"compound": "O=C(O)c1nc(Cl)ccc1Cl", "outcome": "inactive"},
      {"compound": "CC1COC(Cn2cncn2)(c2ccc(Oc3ccc(Cl)cc3)cc2Cl)O1", "note": "(stereo not given)", "outcome": "inactive"},
      {"compound": "CON(C)C(=O)Nc1ccc(Cl)c(Cl)c1", "outcome": "inactive"},
      {"compound": "C=CCC1=C(C)[C@@H](OC(=O)[C@@H]2[C@@H](C=C(C)C)C2(C)C)CC1=O", "outcome": "inactive"},
      {"compound": "CCCCC(CC)COC(=O)c1ccccc1C(=O)OCC(CC)CCCC", "note": "(stereo not given)", "outcome": "inactive"},
      {"compound": "C=CCC1=C(C)C(OC(=O)C2C(C=C(C)C)C2(C)C)CC1=O", "note": "(stereo not given)", "outcome": "inactive"},
      {"compound": "CS/C(C)=N/OC(=O)N(C)SN(C)C(=O)O/N=C(\\C)SC", "outcome": "inactive"},
      {"compound": "COP(=S)(OC)Oc1nc(Cl)c(Cl)cc1Cl", "outcome": "inactive"},
      {"compound": "COP(N)(=O)SC", "note": "(stereo not given)", "outcome": "inactive"},
      {"compound": "C=CC1(C)OC(=O)N(c2cc(Cl)cc(Cl)c2)C1=O", "note": "(stereo not given)", "outcome": "inactive"},
      {"compound": "CCCCNC(=O)OCC#CI", "outcome": "inactive"},
      {"compound": "N#Cc1cc(Br)c(O)c(Br)c1", "outcome": "inactive"}
    ]}
  ]
}
